# Data taken from article PMC11574364.
# Legend:
# Test in all cases: protein domain microarray probed with biotinylated miRNA; Domain array: 20 mM Tris-HCl pH 7.4, 200 mM KCl, 0.2 mM EDTA, 0.05% NP40, 2 ug/ul heparin, overnight 4 C. ORF array: PBS pH 7.0 with RNase inhibitor, 100 ng RNA; high values mean tight binding
# Settings in all cases: ssRNA
# [1] = molecular target: hnRNP K(3) (Homo sapiens, UniProt P61978)
# [2] = molecular target: T1, RBM35A (Homo sapiens, UniProt Q6NXG1)
# T1 sequence: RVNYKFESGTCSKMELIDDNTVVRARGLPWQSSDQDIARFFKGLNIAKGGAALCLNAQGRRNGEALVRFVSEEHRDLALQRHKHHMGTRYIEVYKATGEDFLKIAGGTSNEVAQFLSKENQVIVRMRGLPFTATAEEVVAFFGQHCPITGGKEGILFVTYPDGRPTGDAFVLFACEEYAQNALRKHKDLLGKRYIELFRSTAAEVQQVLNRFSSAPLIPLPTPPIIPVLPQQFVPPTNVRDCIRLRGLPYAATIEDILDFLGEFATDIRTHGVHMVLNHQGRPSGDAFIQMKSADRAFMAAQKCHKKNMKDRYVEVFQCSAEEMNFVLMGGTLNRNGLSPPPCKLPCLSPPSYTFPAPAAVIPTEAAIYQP
# [3] = molecular target: T2, RKHD2(1-2) (Homo sapiens, UniProt Q5U5Q3)
# T2 sequence: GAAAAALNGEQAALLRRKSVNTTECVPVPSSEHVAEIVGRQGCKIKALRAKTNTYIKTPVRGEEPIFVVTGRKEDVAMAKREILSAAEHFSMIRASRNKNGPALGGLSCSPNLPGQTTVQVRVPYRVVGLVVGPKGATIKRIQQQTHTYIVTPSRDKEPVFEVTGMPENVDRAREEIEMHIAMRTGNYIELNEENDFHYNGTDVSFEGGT
# [4] = molecular target: T3, RBM35B (Homo sapiens, UniProt Q9H6T0)
# T3 sequence: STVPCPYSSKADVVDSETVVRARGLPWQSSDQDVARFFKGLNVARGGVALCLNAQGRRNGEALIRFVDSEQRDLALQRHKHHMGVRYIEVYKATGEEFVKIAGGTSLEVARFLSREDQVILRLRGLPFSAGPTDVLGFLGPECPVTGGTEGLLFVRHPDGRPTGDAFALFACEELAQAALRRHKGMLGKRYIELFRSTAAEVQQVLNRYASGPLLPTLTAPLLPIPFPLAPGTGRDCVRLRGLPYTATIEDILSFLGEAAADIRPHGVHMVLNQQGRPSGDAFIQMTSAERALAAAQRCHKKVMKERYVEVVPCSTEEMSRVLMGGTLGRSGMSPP
# [5] = molecular target: TAF15 (Homo sapiens, UniProt Q92804)
# TAF15, sequence (Q92804 215-340): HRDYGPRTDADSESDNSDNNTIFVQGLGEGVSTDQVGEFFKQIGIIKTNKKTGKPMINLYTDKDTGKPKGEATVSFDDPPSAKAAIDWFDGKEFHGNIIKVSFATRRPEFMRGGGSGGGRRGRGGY
# [6] = molecular target: T4, RBM6 (Homo sapiens, UniProt P78332)
# T4 sequence: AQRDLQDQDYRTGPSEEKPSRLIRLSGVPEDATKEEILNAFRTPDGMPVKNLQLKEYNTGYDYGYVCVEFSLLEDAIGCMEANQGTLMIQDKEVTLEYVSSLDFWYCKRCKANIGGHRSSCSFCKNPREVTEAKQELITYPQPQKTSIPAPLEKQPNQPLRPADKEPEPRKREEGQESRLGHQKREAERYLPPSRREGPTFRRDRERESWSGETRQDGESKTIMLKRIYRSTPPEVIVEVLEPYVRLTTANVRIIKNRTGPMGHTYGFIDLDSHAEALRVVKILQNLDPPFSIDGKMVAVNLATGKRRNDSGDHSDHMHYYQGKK
# [7] = molecular target: T5, RBM23 (Homo sapiens, UniProt Q86U06)
# T5 sequence: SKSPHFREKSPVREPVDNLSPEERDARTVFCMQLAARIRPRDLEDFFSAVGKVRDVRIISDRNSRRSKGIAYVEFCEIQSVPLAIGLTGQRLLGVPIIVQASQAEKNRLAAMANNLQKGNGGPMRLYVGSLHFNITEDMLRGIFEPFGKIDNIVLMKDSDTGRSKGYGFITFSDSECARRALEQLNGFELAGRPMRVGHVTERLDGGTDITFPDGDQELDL
# [8] = molecular target: T6, KHDRBS2 (Homo sapiens, UniProt Q5VWX1)
# T6 sequence: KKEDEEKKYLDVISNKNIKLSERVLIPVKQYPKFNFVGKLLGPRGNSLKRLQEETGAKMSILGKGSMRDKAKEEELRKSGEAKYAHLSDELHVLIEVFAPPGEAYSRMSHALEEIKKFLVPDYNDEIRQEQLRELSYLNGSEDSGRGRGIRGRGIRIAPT
# [9] = molecular target: T7, RBM12B(1-3) (Homo sapiens, UniProt Q8IXT5)
# T7 sequence: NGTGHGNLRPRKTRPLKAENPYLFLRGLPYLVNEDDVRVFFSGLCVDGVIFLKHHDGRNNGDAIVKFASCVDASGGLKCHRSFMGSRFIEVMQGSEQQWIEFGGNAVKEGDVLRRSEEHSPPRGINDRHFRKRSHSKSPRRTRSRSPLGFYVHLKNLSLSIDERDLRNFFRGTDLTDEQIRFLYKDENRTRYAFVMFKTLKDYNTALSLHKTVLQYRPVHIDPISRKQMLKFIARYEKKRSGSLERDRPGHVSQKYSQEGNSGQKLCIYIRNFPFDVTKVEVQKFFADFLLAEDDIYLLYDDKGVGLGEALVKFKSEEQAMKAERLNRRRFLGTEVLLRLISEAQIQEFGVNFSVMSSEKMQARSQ
# [10] = molecular target: RED1(2)/ADARB1 (Homo sapiens, UniProt P78563)
# hnRNP K(3), sequence (P61978 369-463): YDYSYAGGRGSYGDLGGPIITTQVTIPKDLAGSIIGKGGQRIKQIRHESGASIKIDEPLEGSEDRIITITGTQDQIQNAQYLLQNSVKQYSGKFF
Sequence,binding signal [1] [fluorescence intensity],binding signal [2] [fluorescence intensity],binding signal [3] [fluorescence intensity],binding signal [4] [fluorescence intensity],binding signal [5] [fluorescence intensity],binding signal [6] [fluorescence intensity],binding signal [7] [fluorescence intensity],binding signal [8] [fluorescence intensity],binding signal [9] [fluorescence intensity],binding signal [10] [fluorescence intensity]
AGAGGUAGUAGGUUGCAUAGUU,181 ± 4.45,2590 ± 119,874 ± 10.7,170 ± 4.31,299 ± 23.1,491 ± 28,644 ± 79.1,1300 ± 14.4,274 ± 48.6,73.3 ± 1.94
CAGUGCAAUGAUGAAAGGGCAU,294 ± 10.8,1310 ± 17.7,486 ± 53.7,135 ± 1.71,104 ± 15.9,107 ± 6.4,199 ± 29.6,1440 ± 198,194 ± 28.6,68.1 ± 3.97
UGAGGUAGUAGGUUGUAUGGUU,199 ± 15.1,1320 ± 26.9,733 ± 12,193.1 ± 0.566,588 ± 28.9,550 ± 31,843 ± 102,842 ± 171,324 ± 46.5,87.6 ± 3.8
UAGCUUAUCAGACUGAUGUUGA,79.6 ± 1.76,26.4 ± 2.09,234 ± 5.59,–,–,–,26.5 ± 5.48,463 ± 19.2,–,–
UGAGGUAGUAGGUUGUGUGGUU,291 ± 3.08,1439 ± 11.1,680.7 ± 1.67,287 ± 29.8,662 ± 122,453 ± 28.5,678.5 ± 0.919,1190 ± 18.7,329 ± 27.9,143.2 ± 0.375
UGAGGUAGUAGGUUGUAUAGUU,52.1 ± 3.1,521 ± 7.45,509.4 ± 2.09,31.4 ± 1.56,54.7 ± 13.8,20.3 ± 1.75,162.15 ± 0.134,388 ± 52.1,44.5 ± 1.46,25 ± 0.453
